From PubChem BioAssay
TWEAK-Fn14 inh = inhibitors of TWEAK-Fn14 interaction signaling. TWEAK-stimulated Fn14 reporter cells, luciferase luminescence, 8 h. inhibition, % at 10 µM. actives 2% (n = 360,000). AID 1159606; in the data active means inhibition above about 50%
Peg3 promoter = Peg3 promoter activity inhibition. HeLa PEG-Prom luciferase reporter, luminescence, overnight. inhibition, % at 20 µM. actives 1.7% (n = 360,000). AID 588405;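 active means inhibition of at least 50% at 20 µM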
TROY NFkB inh = blocks TROY-dependent signaling in reporter cells; AID 1347056; inhibition, % at 10 µM; actives 0.98% (n = 360,000); Q293 LMP1-TROYcd NF-kB luciferase reporter, 4 h;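 active means compounds whose plate-normalised and pattern-corrected inhibition of the luciferase reporter signal at the single screening dose is 50% or more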
LMP1 NFkB inh = Epstein-Barr LMP1 NF-kappaB reporter inhibition; LMP1-induced NF-kappaB luciferase reporter cells, luminescence; inhibition, % at 12.5 µM; actives 0.69% (n = 350,000); AID 504558; in the data active means inhibition above about 41%;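 further: 0% = neutral control wells and 100% = reference inhibitor control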
TRPM1 prom inh = MITF TRPM1 promoter inhibition in SK-MEL-5 cells. SK-MEL-5 TRPM1 promoter luciferase, 24 h. inhibition, % at 12.5 µM. actives 0.83% (n = 330,000). AID 488899;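 active means mean inhibition across replicates of 60% or more, whatever share of single replicates reaches that level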
HIF-2a inh = inhibitors of HIF-2a. inhibition, % at 18.8 µM. actives 0.72% (n = 360,000). 786-0 RCC cells HIF-2a reporter, luciferase luminescence, overnight;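 active means inhibition of the luminescence signal of 40% or more relative to plate controls, in a single-dose primary screen at 18.75 µM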
An asterisk follows results filed as active; / = not tested or not shown. A selection: hits, their analogues and other compounds. The true share with any hit is near 4%.

SMILES	TWEAK-Fn14 inh	Peg3 promoter	TROY NFkB inh	LMP1 NFkB inh	TRPM1 prom inh	HIF-2a inh
CC1(C)CC(N2CCC(=O)N(C3CC(C)(C)NC(C)(C)C3)C2)CC(C)(C)N1	80*	9	/	2	-6	-2
CN(c1ccc(C(=O)NCc2cccnc2)cc1)S(C)(=O)=O	7	5	-4	-11	16	0
O=C(Nc1nc2ccc(Cl)cc2s1)c1ccco1	58*	-243	7	3	-12	-87
Cc1nc2ccc(NC(=O)c3cccc(S(=O)(=O)N(C)c4ccccc4)c3)cc2s1	72*	39	60*	26	20	22
COc1ccc(OC)c(NC(=O)COC(=O)CCc2nc3ccccc3c(=O)[nH]2)c1	-2	4	17	-6	2	11
N#Cc1cc2cc3c(cc2nc1SCC(=O)N1CCOCC1)OCCO3	97*	35	76*	37	34	36
CCCCn1c(N)c(N(CC(C)C)C(=O)c2ccc(Br)s2)c(=O)[nH]c1=O	3	14	16	1	9	10
COc1ccc(NC(=O)CCNC(=O)c2ccco2)c(OC)c1	20	-14	-3	1	4	-27
Cc1cc(NC2=CC(=O)C(=O)c3ccccc32)no1	-4	-10	-42	-10	84*	-119
CN(C)C(=O)c1cc([N+](=O)[O-])cc([N+](=O)[O-])c1N(C)C	107*	2	9	2	8	15
Cc1nc2cc(NC(=O)N3c4ccccc4CC3C)ccc2n1C (stereo not given)	57*	-138	39	-6	-12	-121
NC(c1csc(NC(=O)Nc2ccc(OC(F)(F)F)cc2)n1)C1CCCCC1 (stereo not given)	2	100*	7	/	/	20
CC(C)NC(=O)c1c(O)c2cccc3c2n(c1=O)CCC3	-3	28	6	6	15	-6
Cc1ccc(N2CCC(N3CCN(C)C(CCO)C3)CC2)cc1 (stereo not given)	-3	-6	2	-5	-4	2
O=C(C1CCCN(c2ncnc3c2nc2n3CCCCC2)C1)N1CCN(c2ccc(Cl)cc2)CC1 (stereo not given)	38	56*	50	-1	4	22
Cc1cccc2sc(NC(=O)C3CCN(S(=O)(=O)c4cc([N+](=O)[O-])ccc4Cl)CC3)nc12	54*	13	6	8	40	-39
CC(Nc1nc(-c2ccc(Cl)cc2)cs1)c1nc2cc(Cl)c(N3CCCCC3)cc2n1CCOCCO (stereo not given)	54*	47	40	7	7	1
Cc1ccc(C(=O)N2c3ccccc3N(Cc3ccccc3)C(=O)C2(C)C)cc1	53*	48	36	23	25	20
Nc1ccc(C23CC4CC(CC(CO)(C4)C2)C3)cc1	16	-36	28	-8	-2	-2
CCC(=O)NC(c1ccc(Cl)cc1Cl)c1ccc2cccnc2c1O (stereo not given)	-29	50	-17	49*	57	-21
CC(=O)c1ccc(OCC(O)Cn2nnc3ccccc32)cc1 (stereo not given)	-14	-53	-31	-4	-40	-95
CCNC(=O)C1(C)CCN(C(=O)c2c(-c3ccccc3)noc2C)C1 (stereo not given)	-12	-3	-3	/	/	6
CCOc1ccc(C(=O)NCCc2ccccc2)cc1	77*	-63	52*	17	14	-17
COc1ccc(-c2nn(-c3ccccc3)cc2/C=C(\C#N)C(N)=O)cc1[N+](=O)[O-]	8	-6	-1	6	-13	4
Cc1ccc(C(=O)OC2OC(=O)C(Cl)=C2N2CCOCC2)cc1 (stereo not given)	58*	10	21	5	1	-14
SMILES	TWEAK-Fn14 inh	Peg3 promoter	TROY NFkB inh	LMP1 NFkB inh	TRPM1 prom inh	HIF-2a inh
COc1ccc(C2(c3ccc(OC)cc3)NC(=O)N(CC(=O)N(C)C3CCC(C)CC3)C2=O)cc1 (stereo not given)	14	6	10	9	5	21
Cc1cccc(N2CCN(C(=O)C3CCN(S(=O)(=O)c4cccc5cccnc45)CC3)CC2C)c1 (stereo not given)	5	34	3	29	3	7
COc1ccc(Nc2nc(N)nc(CSC(=S)N3CCCCC3C)n2)cc1 (stereo not given)	-9	-19	-34	-5	-25	-42
CC1(C)C[C@H]2C3=CCC4[C@@]5(C)CC[C@H](O[C@@H]6O[C@H](C(=O)O)[C@@H](O)[C@H](O)[C@H]6O)[C@@](C)(CO)C5CC[C@@]4(C)[C@]3(C)C[C@H](O)[C@@]2(CO)[C@@H](O)[C@@H]1O (stereo not given in full)	5	8	57*	6	-1	14
CC(=O)NNc1nc2ccccc2s1	89*	4	83*	-1	-4	11
CCOCCNC(=O)c1ccccc1C(=O)NCCOCC	18	0	-10	-5	4	10
CCCCn1c(SCC(=O)NNC(=O)c2ccccc2)n[nH]c1=O	3	9	6	-6	-1	2
CN1C(=O)C(=O)/C(=C(/O)c2ccccc2)C1c1ccc(Br)cc1 (stereo not given)	8	-2	5	6	-5	22
CCOc1ccc(NC(=O)CN2CCN(c3ccc(F)cc3)CC2)cc1S(=O)(=O)N1CCCC1	6	-1	4	8	/	-5
CCn1c2ccc(C)cc2c2n[nH]c(=S)nc21	-12	7	-12	9	1	14
CCc1ccc2nc(N(CCCN(C)C)C(=O)c3ccc(S(=O)(=O)N4CCCc5ccccc54)cc3)sc2c1	-8	106*	-44	-15	13	-25
CCOc1ccc(N(CC(=O)Nc2c(C)n(C)n(-c3ccccc3)c2=O)S(=O)(=O)c2ccc(F)cc2)cc1	4	7	-3	-1	2	-2
O=C(NCCn1cc(SCc2ccccc2F)c2ccccc21)c1c(F)cccc1F	62*	-31	34	-13	/	-170
CC(C)Oc1ccc(C(=O)Nc2ccc(Cl)c(S(=O)(=O)Nc3ccc(Cl)cc3)c2)cc1	90*	24	55*	0	8	-51
COc1cccc(/C=C2\SC(=S)N(CCC(=O)Nc3ccc(O)cc3)C2=O)c1	25	-103	5	-1	-43	-86
O=C(Cc1ccccc1[N+](=O)[O-])NCC1(c2cccc3c2OCO3)OCCO1	-5	8	-7	46*	-1	22
O=C(/C=C\c1ccco1)Nc1nc(-c2ccc3ccccc3c2)cs1	83*	-10	48	10	-3	-86
COc1cc(NS(=O)(=O)c2ccc(N/C=C(\C#N)c3nc4cc(Cl)ccc4o3)cc2)nc(OC)n1	-42	-17	-11	-50	77*	6
COc1ccc(OC)c(NC(=O)CSc2ncnc3sc(C)cc23)c1	-5	-17	-5	-3	1	-32
